AmpC inh no detg – AmpC beta-lactamase inhibition without detergent. AmpC nitrocefin hydrolysis, absorbance 480 nm, 0.0001% Triton. Potency, µM (highest dose often 57.1 µM), without a hit: at the top dose activity change, negative = inhibition, usual class: inhibitors. 330,000 tested, 0.52% active. AID 485341;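 also: plate controls were no compound for no effect and no enzyme for full effect; nearly all actives have a fitted effect of over 20% in size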
Target sequence (P00811 whole entry, looked up): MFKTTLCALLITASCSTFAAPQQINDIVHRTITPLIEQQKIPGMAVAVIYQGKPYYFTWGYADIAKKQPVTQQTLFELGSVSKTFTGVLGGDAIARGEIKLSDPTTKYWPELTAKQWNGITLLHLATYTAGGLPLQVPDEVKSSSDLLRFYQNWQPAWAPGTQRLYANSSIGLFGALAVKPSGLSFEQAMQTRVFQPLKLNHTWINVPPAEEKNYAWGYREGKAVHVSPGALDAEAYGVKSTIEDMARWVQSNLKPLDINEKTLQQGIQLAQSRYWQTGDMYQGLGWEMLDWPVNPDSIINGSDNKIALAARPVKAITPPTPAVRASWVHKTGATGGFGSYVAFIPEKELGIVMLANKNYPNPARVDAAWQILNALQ
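20 mM phosphate pH 7.0 + 0.01% (detergent screen) or 0.0001% Triton X-100; 5.3 nM AmpC reagent; cpd preinc 15 min RT; nitrocefin (800 uM stock) to start; A480 q20 s × 4 min; Activity was normalised to no-enzyme and no-compound control wells.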
AMA1 RON2 block – disrupts binding of P. falciparum AMA1 to RON2. AlphaScreen AMA1-biotinylated RON2 peptide binding. Potency, µM (series often up to 58.2 µM), for inactives: top-dose activity change, negative = inhibition, most hits filed as inhibitors. 360,000 tested, 0.2% active;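 also: 0% = vehicle wells and -100% = peptide control; nearly all actives have a fitted effect of over 45% in size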
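AMA1 (3D7) with his tag at 25 nM final met compounds first, then biotinylated RON2 peptide at 25 nM; detection used donor plus acceptor beads, 10 µg/mL apiece, read by AlphaScreen after 30 min at room temperature.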
SARS PLP yeast – inhibitors of SARS-CoV papain-like protease in yeast; Potency, µM (highest dose often 32.9 µM), without a hit: at the highest dose activity, positive = growth rescue, hits mostly activators; AID 485353; 330,000 tested, 0.19% active; S. cerevisiae expressing SARS-CoV PLpro, growth rescue; calls by dose curve; also: 0% is about no effect; nearly all actives have a fitted effect of over 55% in size
VACV Venus inh – vaccinia inhibition (Venus reporter) | Potency, µM (top dose mostly 36.5 µM), for the others: at the top dose activity change, negative = inhibition, hits mostly inhibitors | AID 720580 | 330,000 tested, 0.46% active | Vaccinia virus Venus reporter expression, fluorescence; calls by dose curve; tested in A549 cells; also: % is scaled to controls: 0 for no effect and ±100 for the full control effect; nearly all actives have a fitted effect of over 30% in size
Vaccinia mCherry – inhibitors of vaccinia virus infection (mCherry reporter signal); 310,000 tested, 0.63% active; Vaccinia virus mCherry reporter infection, fluorescence; Potency, µM (top dose mostly 36.5 µM), for inactives: at the top dose activity change, negative = inhibition, most hits filed as inhibitors; AID 720579; calls by dose curve; tested in A549 cells; also: % is scaled to controls: 0 for no effect and ±100 for the full control effect; nearly all actives have a fitted effect of over 35% in size
AmpC inh detg – blocks E. coli AmpC beta-lactamase in detergent assay. P00811. AmpC hydrolysis of nitrocefin, absorbance 480 nm, 0.01% Triton. 370,000 tested, 0.041% active. Potency, µM (highest dose often 114 µM), inactives show top-dose activity change, negative = inhibition, most hits filed as inhibitors;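 also: 0% = no-compound wells and -100% = no-enzyme wells; nearly all actives have a fitted effect of over 25% in size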
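20 mM phosphate pH 7.0 + 0.01% (detergent screen) or 0.0001% Triton X-100; 5.3 nM AmpC reagent; cpd preinc 15 min RT; nitrocefin (800 uM stock) to start; A480 q20 s × 4 min; Activity was normalised to no-enzyme and no-compound control wells.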
* hit, by the source's call; i = inactive; u = inconclusive; x = no result given; [ ] = remark or other dose. Sampled rows, rich in hits. Any-hit rate of the full collection: about 1.4%. Unless noted, calls follow the shape of the dose curve; as a rule, active = well fitted curve in the direction sought with a large enough effect; inconclusive = small, poorly fitted or top-dose-only effect, or another doubt; inactive = no such curve, though single readings can be large; an effect the other way counts as inactive or inconclusive. Potency is read from the fitted curve at half-maximal effect.

SMILES	AmpC inh no detg	AMA1 RON2 block	SARS PLP yeast	VACV Venus inh	Vaccinia mCherry	AmpC inh detg
COCCNC(=O)c1ccc2c(=O)n(CCc3ccccc3)c(SCC(=O)CC(=O)OC)nc2c1	x	x	x	-11.4%	-12.6%	2.0%
Cc1cc(=O)n(Cc2ccccc2Cl)c2c1c(C)nn2-c1ccccc1	x	x	x	1.1%	-12.2%	0.8%
C(=C\c1sc(Nc2ccccc2)n[n+]1-c1ccccc1)/c1ccccc1	x	74.4%	x	8.91µM*	u	x
C#CCOCCOCCOCCNc1nc(N2CCN(C(=O)CCCCCCCCCCNC(=O)[C@H]([C@@H](C)CC)n3cc(CCCCN=C(N)N)nn3)CC2)nc(N2CCN(C(=O)CCCCCCCCCCNC(=O)[C@H](CCCCN)n3cc(C)nn3)CC2)n1	315.3%	u	3.1%	7.08µM*	u	8.5%
CC(=O)c1cccc(NC(=O)c2noc3c2CSc2ccccc2-3)c1	x	x	x	u	u	13.7%
Cc1cc(C)cc(NS(=O)(=O)c2ccc3c(c2)c(=O)n(C)c(=O)n3C)c1	-15.5%	5.7%	-6.4%	5.01µM*	5.62µM*	-3.9%
Cc1ccc(N2CN(Cc3cccnc3)CNC2=S)c(C)c1	-8.7%	3.7%	-14.1%	-7.5%	-12.8%	-3.0%
O=[N+]([O-])c1ccc(Nc2nc(NCCN3CCOCC3)nc(Nc3ccc(Cl)cc3)n2)cc1	x	x	x	-29.2%	-25.1%	x
COc1cccc(/C=N/NC(=O)COc2cccc3cccnc23)c1O	-25.3%	40.5%	0.3%	-25.3%	12.6µM*	-11.3%
Cc1ncc2c(c1CNC(=O)c1ccc3c(c1)OCO3)CCN(C(=O)c1cn3ccccc3n1)C2	x	x	x	5.5%	-9.6%	x
CSC(=S)NN=C(C)c1cccc(C)n1	x	-14.1%	x	u	u	x
CCCCCCN1CCN(c2ccc(Cl)cc2)CC1	-39.4%	35.5µM*	-3.5%	-5.4%	-4.1%	u
COc1c(-c2ccc(O)cc2)oc2cc(O)cc(O)c2c1=O	-31.7%	-27.1%	0.3%	u	20µM*	1.7%
CC(=O)c1cccc(NC(=O)c2cc3nc(-c4ccc(Br)cc4)cc(C(F)(F)F)n3n2)c1	x	x	x	u	12.6µM*	5.1%
OC(c1cccnc1)c1ccc2c(c1)CN(Cc1cn(-c3ccccc3)nc1-c1ccccc1)CCO2 (stereo not drawn)	x	x	x	4.3%	-13.0%	x
C=CCNc1nc(C(=O)OCC(=O)c2ccc(C)c([N+](=O)[O-])c2)cs1	20µM*	32.9%	16.6%	-4.8%	-11.1%	1.9%
CN(C)CCCN(C(=O)/C=C/c1cccs1)c1nc2c(F)cccc2s1	140.8%	u	-11.3%	10µM*	10µM*	u
C/C(=N\NC(=O)c1ccncc1)C12CC3CC(CC(C3)C1)C2	-1.1%	9.1%	-1.8%	-1.2%	-19.7%	u
O=c1cc2oc3cc(O)c(O)cc3c(-c3ccccc3[N+](=O)[O-])c-2cc1O	1.12µM*	0.708µM*	u	-10.8%	-21.4%	-7.1%
COc1cc(OC)c2cc(C(=O)N/N=C/c3cccc(OC)c3O)[nH]c2c1	0.398µM*	99.4%	0.0%	-25.7%	11.2µM*	-5.1%
CC1=CC(O)C(O)C2(C)C1CC1OC(=O)C(O)C3C(C)C(O)C4(O)OCC13C42 (stereo not drawn)	x	10.9%	x	7.94µM*	u	x
COc1ccc(CN2CCC(N3CC(C)OC(C)C3)CC2)c(OC)c1OC (stereo not drawn)	-10.5%	12.6µM*	0.4%	x	x	u
Cn1c(-c2ccncc2)nc2cc(C(=O)N[C@H]3CCCCNC3=O)cc(NC(=O)C3CCC3)c21	x	x	x	-11.9%	-13.4%	x
Cc1ccc(S(=O)(=O)NC(CC(=O)NC2CCCC2)c2ccco2)cc1 (stereo not drawn)	0.398µM*	11.6%	2.6%	-20.2%	x	-4.3%
O=C(N/N=C\C=C\c1ccc(Br)cc1)c1ccc2c(c1)OCO2	-33.5%	11.4%	1.0%	-2.7%	i	44.7µM*
SMILES	AmpC inh no detg	AMA1 RON2 block	SARS PLP yeast	VACV Venus inh	Vaccinia mCherry	AmpC inh detg
FC(F)(F)c1cccc(N2CCN(Cc3nnc(-c4ccc5c(c4)OCO5)o3)CC2)c1	x	x	x	-5.9%	-4.8%	12.9%
O=C(Cn1c(=O)sc2ccccc21)NCc1ccccn1	44.7µM*	14.2%	6.2%	-2.1%	2.9%	u
O=C(/C=C/c1ccc(Cl)c([N+](=O)[O-])c1)Nc1cccc(NC(=O)c2ccco2)c1	-29.2%	-9.2%	2.9%	x	x	0.1%
COc1cc(C(O)c2nc(-c3cc(F)cc(F)c3)cs2)ccc1F (stereo not drawn)	x	5.1%	x	-0.3%	1.6%	x
Brc1ccc(-c2nc3ccccc3s2)s1	-18.6%	48.0%	u	6.5%	x	-10.2%
COc1cccc(/C=C/C(=O)NNC(=O)CCN2CCN(Cc3ccccc3)CC2)c1	28.4%	106.8%	-1.3%	-22.5%	u	5.6%
CCCc1nc(C(C)(C)O)c(C(=O)O)n1Cc1ccc(-c2ccccc2-c2nn[nH]n2)cc1	-57.2%	x	5.2%	x	x	44.7µM*
Cc1nc2ccccc2n1/N=C/c1ccc([N+](=O)[O-])s1	-17.8%	-2.8%	-29.6%	-19.4%	-29.6%	0.5%
Cc1oc(-c2ccccc2NC(=O)C2CCCO2)nc1CNC(=O)c1[nH]c2c(C)ccc(C)c2c1C (stereo not drawn)	x	x	x	-14.4%	-9.2%	x
CCCn1c2ccccc2c2nnc(SCC(=O)Nc3ncccn3)nc21	-20.5%	-4.9%	-3.2%	11.2µM*	x	3.7%
CCN1CCN(Cc2ccc(NC(=O)c3ccc(C)c(NC(=O)c4ccno4)c3)cc2C(F)(F)F)CC1	6.0%	3.8%	-3.3%	u	-1.6%	-2.8%
CC1(C(=O)NS(=O)(=O)c2cccc(Cl)c2)CCN1C(=O)Cc1cc(F)ccc1F (stereo not drawn)	x	-1.6%	x	0.3%	-8.9%	x
Cc1ccc(NC(=S)Nc2nc(CC(=O)Nc3ccccc3)cs2)cc1	14.1µM*	65.4%	5.3%	x	x	-2.1%
CCC1CN(CC(=O)NC(C)CO)Cc2cc(OC)ccc2O1 (stereo not drawn)	x	x	x	-4.6%	-16.5%	x
CC1(C)OC(=O)C2(Cc3ccc(Cl)cc3N3CCCC32)C(=O)O1 (stereo not drawn)	x	x	x	11.4%	25.7%	x
O=c1[nH]c(CN2CCN(S(=O)(=O)/C=C/c3ccccc3)CC2)nc2cc(Cl)ccc12	2.6%	50.1%	0.4%	11.2µM*	u	0.9%
Cc1ccc2c(c1)-c1c(cnn1CC(=O)N(Cc1ccco1)C1CCCCC1)CO2	50.1µM*	-20.8%	-9.6%	-3.6%	i	-16.4%
NC(Cc1ccc(C(F)(F)F)cc1)c1csc(Nc2ccccn2)n1 (stereo not drawn)	x	106.8%	x	u	11.2µM*	x
